Screening data from PubChem.
Hits are enriched below; roughly 21% of the tested compounds scored in any of these assays.
DRD3 agonist – D3 dopamine receptor (human) agonism; P35462; D3R DiscoveRx beta-arrestin cells, luminescence, 90 min; max activation, %; actives 0.58% (n = 410,000); AID 652048; in the data active = max activation above about 30%; note: 0% is about no effect
Target sequence (P35462 whole entry, looked up): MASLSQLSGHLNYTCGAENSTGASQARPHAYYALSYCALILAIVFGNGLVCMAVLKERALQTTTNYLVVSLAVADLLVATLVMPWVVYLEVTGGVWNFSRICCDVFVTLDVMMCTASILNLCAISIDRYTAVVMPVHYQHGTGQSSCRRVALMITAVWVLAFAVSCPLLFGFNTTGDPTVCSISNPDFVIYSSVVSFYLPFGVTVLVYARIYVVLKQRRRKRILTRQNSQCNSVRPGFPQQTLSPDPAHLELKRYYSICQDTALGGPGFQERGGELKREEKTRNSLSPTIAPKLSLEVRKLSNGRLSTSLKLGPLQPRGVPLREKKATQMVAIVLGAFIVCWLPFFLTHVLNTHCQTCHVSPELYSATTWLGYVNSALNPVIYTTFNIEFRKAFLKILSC
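Cells at 1500/well, incubated overnight, then treated with pinned compounds (dopamine as control) for 90 min at 37 degrees C. DiscoveRx reagent added for 30 - 60 minutes at room temperature; luminescence read.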
TDP1 cell noCPT – qHTS for Inhibitors of human tyrosyl-DNA phosphodiesterase 1 (TDP1): qHTS in cells in absence of CPT | Potency, µM (doses to about 46.2 µM), inactives show top-dose activity change, negative = growth inhibition, actives largely listed as inhibitors | actives 15% (n = 420,000) | AID 686978, 2013 | DT40 Tdp1-/- hTDP1 cells, no CPT, ATP luminescence, 48 h; note: potency is the fitted concentration of half-maximal effect; % is set by controls: 0 for no effect and ±100 for the full control effect; nearly all actives have a fitted effect of over 55% in size
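DT40 Tdp1-/-;hTDP1 cells, no CPT (DMSO vehicle only), 400 cells/well; compounds pin-transferred; ≥48 hr, 37 °C; CellTiter-Glo 30 min RT dark, luminescence read.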
IL-1B inflam inh – inhibitors of inflammasome signaling (IL-1 beta secretion). THP-1 LPS/ATP IL-1B secretion, AlphaLISA, 16 h; active compounds read low. activity change, % at 57.5 µM. actives 4.7% (n = 360,000). AID 743279; in the data active = activity change below about -50%; inconclusive = mostly about -30% to -49%; note: % is set by controls: 0 for no effect and ±100 for the full control effect
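THP-1 cells pretreated 1 hr with compounds (up to 57.5 uM final), then stimulated with LPS (250 ng/mL final) plus ATP (1.25 mM final); secreted IL-1B measured by AlphaLISA after 16 hr, decreased signal indicating inhibition.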
DT40 TDP1 CPT – DT40-hTDP1 cell growth loss with CPT | chicken DT40 Tdp1-/-;hTDP1 cells + 20 nM CPT, ATP luminescence, 48 h | Potency, µM (top dose mostly 46.2 µM), for the others: top-dose activity change, negative = growth inhibition, most hits filed as inhibitors | actives 12% (n = 420,000) | AID 686979; note: potency is the fitted concentration of half-maximal effect; % is set by controls: 0 for no effect and ±100 for the full control effect; nearly all actives have a fitted effect of over 55% in size
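Chicken DT40 Tdp1-/- cells stably complemented with human TDP1 were seeded at 400 cells/well in medium containing 20 nM camptothecin, exposed to pin-transferred compounds, and grown at 37 °C for at least 48 hr. Viability was read as ATP luminescence.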
ClpP mod – qHTS Assay for Activators of ClpP. ATP-dependent Clp protease proteolytic subunit (Bacillus subtilis (strain 168)), P80244. purified B. subtilis ClpP, FRET peptide cleavage, 20 min. Potency, µM (titrated, usually from 57.5 µM), for inactives: at the highest dose activity change, negative = active. actives 1.9% (n = 340,000). AID 651965, 2013; active = well fitted falling curve with a large enough effect; inconclusive = small, poorly fitted or top-dose-only effect; inactive = no such curve, though single readings can be large or run the other way; note: potency is the fitted concentration of half-maximal effect; the source files actives as falling curves though it sought activators and does not explain the sign; nearly all actives have a fitted effect of over 65% in size
Target sequence (P80244 whole entry, looked up): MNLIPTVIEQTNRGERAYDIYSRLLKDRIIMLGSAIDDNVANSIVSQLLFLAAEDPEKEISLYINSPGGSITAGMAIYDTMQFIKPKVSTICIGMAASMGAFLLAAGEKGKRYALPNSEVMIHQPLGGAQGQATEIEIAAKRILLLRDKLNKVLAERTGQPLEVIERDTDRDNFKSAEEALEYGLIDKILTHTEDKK
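FRET quenching reversal measured ClpP activation: 10 microg/mL B. subtilis ClpP at pH 8 with the FRET-FV decapeptide, read at 430 nm after 320 nm excitation. The 20-min minus 0-min signal was scaled between DMSO/no-enzyme wells and ADEP (5.8 microM final).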
DRD3 antagonist – blocks the human D3 dopamine receptor; max response, negative = inhibition, %; actives 2.5% (n = 360,000); D3R cells, DiscoveRx beta-arrestin luminescence, antagonist mode; active compounds read low; P35462; AID 652054; in the data active = max response below about -50%; inconclusive = no clear call, values can overlap the other calls; note: % is set by controls: 0 for no effect and ±100 for the full control effect
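Cells plated overnight at 1500 cells/well, then exposed to library compounds with dopamine controls for 90 minutes at 37 degrees C. DiscoveRx reagent added for 30–60 minutes at room temperature; luminescence read, quantitative HTS format.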
An asterisk follows results filed as active; ? = inconclusive; / = no result shown; [ ] = remark or other dose. Unless noted, calls come from the whole dose curve; as a rule, active = well fitted inhibition curve with a large enough effect; inconclusive = small, poorly fitted or top-dose-only effect; inactive = flat fitted curve, though single readings scatter.

SMILES | DRD3 agonist | TDP1 cell noCPT | IL-1B inflam inh | DT40 TDP1 CPT | ClpP mod | DRD3 antagonist
Cc1ccc2ccc(S(=O)(=O)n3nc(C)cc3C)cc2c1 | -10 | -8% | 21 | -26% | -3% | -60*
COc1ccccc1-c1cnnc(N/N=C/c2ccc(-c3cccc(Br)c3)o2)n1 | 57* | 23µM* | -22 | 15µM* | -1% | 19
CCOC(=O)C1(CC2CCCCO2)CCN(Cc2nc3ccccc3nc2C)CC1 (configuration not stated) | -19 | ? | 1 | ? | / | ?
COc1nc(-c2ccccc2)ccc1-c1noc(COc2ccccc2)n1 | 4 | -15% | ? | -22% | 10µM* | ?
C[C@H](CO)N1C[C@H](C)[C@H](CN(C)C(=O)Nc2ccccc2F)OCc2cnnn2CCCC1=O | 1 | 5% | 1 | 0% | 0% | 8
CCc1nn2c(=O)cc(COc3cccc(NC(=O)c4ccco4)c3)nc2s1 | -1 | ? | -10 | 21µM* | -1% | -4
CN(C)CCOc1ccccc1Cc1ccccc1 (tested in a mixture with another compound) | -19 | -22% | / | -21% | / | /
O=C(NC(=S)Nc1cccc(CO)c1)c1ccc(-c2ccccc2)cc1 | -2 | 13µM* | -10 | 23µM* | 3% | -12
Cc1[nH]c(C)c(S(=O)(=O)NCCc2ccccc2)c1C(=O)N1CCCCC1 | 6 | 12% | -15 | -23% | 0% | -1
CCC(C)NC(=O)c1c(C)oc2ncn(CC(C)C)c(=O)c12 (configuration not stated) | 5 | ? | / | -29% | -1% | /
S=C(NCc1ccccn1)Nc1ccc(Br)cc1Cl | -3 | -9% | -21 | 2% | / | -2
O=C(CSc1nnnn1C1CC2CCC1C2)Nc1ccnc2ccccc12 (configuration not stated) | 10 | 0.16µM* | -18 | 0.16µM* | -3% | 0
Cc1ccc(NC(=O)c2c(C)nc3sc(C(=O)Nc4ccc(F)cc4)c(N)c3c2-c2ccc(Cl)cc2)c(C)c1 | 5 | -12% | / | -9% | -3% | /
CCOc1ccc2nc(NS(=O)(=O)c3ccc(NC(C)=O)cc3)sc2c1 | 2 | -17% | 18 | -5% | 1% | -57*
O=C1c2ccccc2-c2onc3ccc(NCc4ccco4)c1c23 | -4 | 23µM* | -97* | ? | 1% | -4
CCCCCCOC(=O)/C=C/c1c(C)[nH]c(=O)[nH]c1=O | -3 | 4.6µM* | 31 | ? | 1% | -20
CCOc1cccc2cc(-c3nc(-c4ccc(Cl)cc4)c(C)s3)c(=O)oc12 | 6 | -8% | / | 7% | -6% | /
COc1cc2nc(CN(CCO)C3CS(=O)(=O)CC3O)nc(N3CCCCC3)c2cc1OC (configuration not stated) | / | -4% | / | -6%[9.04 µM] | / | /
Cc1c(Cl)cccc1N/C(=N/S(=O)(=O)c1cccs1)c1ccccc1 | 7 | ? | -24 | -19% | 1% | 2
CCn1cc2nc(SCc3cccc(C)c3)n(CCc3ccccc3)c(=O)c2n1 | 1 | ? | / | 23µM* | -3% | /
Cc1ccc(NC(=O)CSc2nnc(-c3ccccc3)n2C)cc1 | / | -20% | / | -1% | 3% | /
C/C(=N\NC(=O)c1ccccc1)c1ccccc1F | -2 | 10% | -7 | 10% | / | 4
CN(C)c1ccc(-c2nc(-c3ccccn3)no2)cc1[N+](=O)[O-] | 3 | 18µM* | / | -29% | 2% | /
Cc1cccc(C(=O)O/N=C(\N)Cc2ccc([N+](=O)[O-])cc2)c1 | 3 | -22% | -7 | 26µM* | 0% | -2
CC(=O)Nc1cccc(NC(=O)CSc2ncc(C(=O)Nc3ccc(F)cc3)c(=O)n2C)c1 | 1 | 12µM* | -100* | 15µM* | / | 2
SMILES | DRD3 agonist | TDP1 cell noCPT | IL-1B inflam inh | DT40 TDP1 CPT | ClpP mod | DRD3 antagonist
CN1CCc2c(sc(/N=C/c3cccs3)c2C(N)=O)C1 | -9 | -23% | -8 | -12% | 10µM* | -23
CCc1ccc(NC(=O)C(=O)NCC(c2cccnc2)N2CCN(Cc3ccccc3)CC2)cc1 (configuration not stated) | -12 | 8.2µM* | / | 12µM* | -4% | /
Cc1cc(SCC(=O)N/N=C/c2ccc(C(=O)O)cc2)nc2ccccc12 | 2 | 0% | 29 | 9% | / | 2
O=C(Nc1cccc(F)c1)C1CCN(C(=O)NCc2ccccc2)CC1 | -5 | 4% | 8 | -9% | / | -17
CC(=O)Nc1nnc([N+](=O)[O-])s1 | -1 | 18µM* | 7 | 18µM* | -4% | -12
CC(=O)c1ccc(OC(=O)Cc2cccc3ccccc23)cc1 | -7 | 9% | 24 | 2% | -1% | 1
COc1cc(OC)c(NS(=O)(=O)c2c(C)nc3sc(C)cn3c2=O)cc1Cl | 2 | 15µM* | / | ? | -3% | /
O=C(NC1CCCCC1)C1CC(=O)N(c2ccccc2)C1 (configuration not stated) | -12 | -29% | -13 | -12% | / | 0
COc1ccc(C2CC=C(C(C)=O)CN2S(=O)(=O)c2ccc(Cl)cc2)cc1 (configuration not stated) | 3 | 16µM* | -22 | 16µM* | 0% | -9
Cc1ccc2onc(CC(=O)N3CCN(c4cc(Cl)ccc4C)CC3)c2c1 | -8 | 16µM* | / | ? | -2% | /
CCn1c(SC(=O)NC2CCCCC2)nnc1-c1cccs1 | -6 | 23µM* | -20 | 21µM* | ? | -21
O=C(C[n+]1cccc(O)c1)Nc1ccc(Br)cc1 | -11 | -3% | 21 | 1% | 28µM* | 7
O=C(Nc1ccc(NC(=O)c2ccc(Br)cc2)c(Cl)c1)c1ccc(Br)cc1 | 5 | 4% | / | 7% | -2% | /
Cn1c(=O)c2c(-c3ccccc3)n(-c3cccc(Br)c3)cc2n(C)c1=O | -7 | 8.2µM* | 34 | 9.2µM* | -12% | 0
O=C1c2ccc(O)c(O)c2C(=O)c2c(O)ccc(O)c21 | / | ? | / | 10µM* | / | /
CCC1(c2ccccc2)NC(=O)N(CC(=O)NNC(=O)c2ccoc2C)C1=O (configuration not stated) | -3 | 1% | 15 | 0% | 0% | 8
O=C(CNc1n[nH]c(=O)[nH]c1=O)N/N=C/C1CC=CCC1 (configuration not stated) | 1 | ? | -8 | -3% | / | -2
O=C(CN1C(=O)C(c2ccc(F)cc2)=NC12CCCC2)Nc1ccc(F)cc1 | 4 | 5.8µM* | -20 | 8.2µM* | -2% | 39
C[C@H](CO)NC(=O)c1nc[nH]c1C(=O)N[C@H](C)c1ccccc1 | -9 | -12% | -15 | -1% | 1% | -4
